Inconclusive results are not listed. A call without a number means that no potency is given here. The source made the active and inactive calls. Calls come from the whole dose curve; as a rule, active = well fitted inhibition curve with a large enough effect; inconclusive = small, poorly fitted or top-dose-only effect; inactive = no such curve, though single readings can be large or run the other way. Square brackets hold non-standard residues; d marks the D form. Peptide text beside a SMILES is read from it. Ala(indol-2-yl) = N[C@@H](Cc1cc2ccccc2[nH]1)C(=O)O; Aib = CC(C)(N)C(=O)O

In this assay the target is Retinaldehyde dehydrogenase 3 (Homo sapiens) (UniProt P47895). Briefly: qHTS for Inhibitors of the Aldehyde Dehydrogenase Family (ALDH1A3) Primary screen (AID 2061315). The settings on record: ALDH inhibition qHTS; series mostly up to 56 µM.
For the compound `OCc1nnc2n1-c1ccc(Cl)cc1C(c1ccccc1Cl)=NC2`, the Potency entry is “inactive”.

Regarding `CN(CC[C@H](N)CC(=O)N[C@H]1C=C[C@@H](n2ccc(N)nc2=O)O[C@@H]1C(=O)O)C(=N)N`, the activity change, negative = inhibition is 7.62% [at 11.2 µM] (inactive).

For `CCCCOC(=O)c1ccnc2cc(C(OCCN3CCCCC3)c3ccccc3Cl)sc12` (stereo unspecified), the Potency entry was “inactive”.

As for `CCC(C)(OC(C)=O)C(=O)O[C@H]1[C@H](OC(C)=O)C[C@@H]2[C@@](C)([C@@H]3C[C@H]4C=CO[C@H]4O3)[C@H](C)C[C@H](OC(C)=O)[C@@]2(COC(C)=O)[C@@]12CO2` (stereo partly specified), the Potency result is “inactive”.

For `CC(C)(NC(=O)[C@@H](N)Cc1ccc(O)cc1)C(=O)N[C@@H](Cc1cc2ccccc2[nH]1)C(=O)N[C@@H](Cc1ccccc1)C(=O)O` (H-Y[Aib][Ala(indol-2-yl)]F-OH), the activity change, negative = inhibition was -10.2% [at 11.2 µM] (inactive).

On to `C=CC(C)(C)C12C=C(O)C(=O)N3/C(=C\c4cnc[nH]4)C(=O)NC31N(OC)c1ccccc12` (stereo unspecified), for which the Potency result was “inactive”.

With `CCOP(=O)(OCC)Oc1ccc2c(C)cc(=O)oc2c1`, the Potency entry was “inactive”.

Turning to `C[C@H]1O[C@@H](n2cnc3c(N)ncnc32)C[C@@H]1O`, the Potency entry is “inactive”.

`COC1CC(O[C@H]2CC[C@@]3(C)C(=CCC4C3C(O)[C@@H](O)[C@]3(C)[C@@H](C(C)=O)CC[C@]43O)C2)OC(C)C1OC1CC(OC)C(OC2OC(C)C(O)C(O)C2O)C(C)O1` (stereo partly specified): the Potency entry is “inactive”.

As for `C=C[C@H]1CN2CC[C@H]1C[C@@H]2[C@@H](O)c1ccnc2ccccc12`, the Potency result is “inactive”.

Regarding `C/C=C1/CN2CC[C@]34C(=Nc5ccc(OC)cc53)C2C[C@@H]1C4(CO)C(=O)OC` (stereo partly specified), the Potency entry is “inactive”.

Take `CCCOC(=O)Cc1ccc(OCC(=O)N(CC)CC)c(OC)c1`: the Potency entry is “inactive”.

Regarding `C/C=C(\C)C(O)C(C)/C=C(C)/C=C/C/C(C)=C/Cc1nc(OC)c(OC)c(O[C@@H]2O[C@@H](C)[C@H](O)[C@@H](O)[C@H]2O)c1C` (stereo partly specified), the Potency entry is “inactive”.

In the case of `CC(=O)OC[C@]12C[C@H](OC(=O)CC(C)C)C(C)=C[C@H]1O[C@@H]1[C@H](O)C[C@@]2(C)[C@]12CO2`, the Potency result was “inactive”.

Take `COC1CC(O[C@H]2CC[C@]3(C=O)C4CC[C@]5(C)[C@@H](C6=CC(=O)OC6)CC[C@]5(O)[C@@H]4CC[C@@H]3C2)OC(C)C1O[C@@H]1O[C@H](CO)[C@@H](O[C@@H]2O[C@H](CO)[C@@H](O)[C@H](O)[C@H]2O)[C@H](O)[C@H]1O` (stereo partly specified): the Potency entry was “inactive”.

On to `CC(=O)OC[C@]12C[C@H](O)C(C)=C[C@H]1O[C@@H]1[C@H](O)[C@@H](OC(C)=O)[C@@]2(C)[C@]12CO2`, for which the Potency result was “inactive”.

Consider `C=C1CC[C@H]2[C@@H](/C=C(\C)C(=O)[C@@]3(OC(C)=O)C[C@H](C)[C@H](OC(=O)c4ccccc4)[C@@H]3[C@H]1OC(C)=O)C2(C)C`, for which the Potency entry was “inactive”.

For `C[C@]12CC[C@H](OC3OC(CO)C(O)C(O)C3OC3OC(CO)C(O)C(O)C3O)C[C@@H]1CC[C@@H]1C2CC[C@]2(C)[C@@H](C3=CC(=O)OC3)CC[C@]12O` (stereo partly specified), the Potency entry was “inactive”.

As to `CN1[C@H]2C[C@H](OC(=O)[C@H](CO)c3ccccc3)C[C@@H]1[C@@H](O)C2`, the Potency result is “inactive”.

For the compound `CC(O)(c1ccccc1)C(Cc1ccc(Cl)cc1)n1cncn1` (stereo unspecified), the Potency entry was “inactive”.

In the case of `C[C@]12CC[C@H](O)C[C@@H]1CC[C@@H]1[C@@H]2CC[C@]2(C)[C@@H](C3=CC(=O)OC3)CC[C@]12O`, the Potency result was “inactive”.

`CC1=CC2(O)/C=C/C(C)(O)C(O)C(O)/C=C/C(=O)OC23C(=O)NC(CC(C)C)C3C1C` (stereo unspecified): the Potency entry is “inactive”.

Regarding `C[C@]12CC[C@H](O)CC1=CC[C@@H]1C2CC[C@]2(C)[C@@H](C3=CC(=O)OC3)CC[C@]12O` (stereo partly specified), the Potency result is “inactive”.

Regarding `Clc1ccc([C@]23CNC[C@H]2C3)cc1Cl`, the Potency result is “inactive”.

Regarding `CCCCCn1cc(C(=O)c2cccc3ccccc23)c2ccccc21`, the Potency result was “inactive”.

As to `C=CC/C=C\C/C=C\CCCCCCCc1cc(O)cc(O)c1`, the Potency result was “inactive”.

As to `CN1CCN(c2nc3ccccc3nc2Cl)CC1`, the Potency result was “inactive”.

With `CC(=O)OC[C@]12[C@H](OC(C)=O)C(=O)[C@@H]3[C@@H](O)[C@@]14O[C@@]3(C)COC(=O)c1cccnc1[C@@H](C)[C@H](C)C(=O)O[C@@H]([C@H](OC(C)=O)[C@@H]2OC(C)=O)[C@]4(C)O`, the Potency entry is “inactive”.

As for `C[C@H]1CCC[C@H](O)CCC/C=C/c2cc(O)cc(O)c2C(=O)O1`, the Potency result was “inactive”.

Take `CC12CCC3C(C1)c1c(cc(O)c(C(=O)c4ccccc4)c1OC3(C)C)O2` (stereo unspecified): the Potency entry is “inactive”.

In the case of `CC1=CC(=O)[C@@H](O)[C@]2(C)C3[C@@H](O)[C@@H]4OC(=O)[C@@H]([C@H]4C)[C@]3(C)C(=O)C[C@@H]12` (stereo partly specified), the Potency result is “inactive”.

Values taken from PubChem BioAssay (NCATS).
